Measured values as given in PubChem BioAssay (EPA / NIEHS).
Several values for one entry are separate records, joined by “and”; a condition that tells them apart may be missing. Equal values may be shown once. Inconclusive results are not listed. Where a structure was tested more than once in an assay, its records may differ in their call. Activity calls are given as the source filed them. How the source made its calls, unless noted: active means hit-call score of the fitted dose curve at least 0.9, where 1 is the maximum; inactive means score below 0.9.

Experiments:
[1] = TAMU_PeakParms_SingleDonor1434_Chronotropy: Texas A&M University (TAMU) 1.5-hr Human Induced Pluripotent Stem Cell (iPSC)-derived Cardiomyocytes Calcium (Ca+2) Flux Assay for Cardiotoxicity: Chronotropy (changes in peak frequency) (AID 2284217); conditions: actives raise or lower the signal
Method in brief: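 Beat rate, as mean Ca2+-flux peak frequency, was read from donor 1434 iPSC cardiomyocytes 90 min after exposure to 0.2–100 uM test chemical (0.5% DMSO). Wells that stopped beating were excluded; EC05 from bidirectional DMSO-referenced fitting.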

[2] = CCTE_Shafer_MEA_dev_mutual_information_norm: CCTE's Neural Network Formation Assay for Mutual Information Normalization, Shafer Lab (AID 2284091);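 on AC50: mutual information between electrodes summarised as area under curve across four recording days; potency is for a decrease in mutual information relative to DMSO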
Method in brief: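 Shared information across electrodes, tracked on days 5, 7, 9 and 12 of network development and collapsed as trapezoidal area under the curve. Rat cortical cultures were treated continuously from plating, with treatment renewed at feeds on DIV 5 and 9; DMSO baseline, negative-direction fit.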

[3] = CCTE_Shafer_MEA_dev_correlation_coefficient_mean: CCTE's Neural Network Formation Assay for Mean Correlation Coefficient, Shafer Lab (AID 2284093);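 on AC50: well mean pairwise spike train correlation integrated as AUC over recording days 5 to 12; potency fitted for loss of correlation relative to DMSO vehicle wells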
Method in brief: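 Primary rat cortical neurons on PEI-coated 48-well MEA plates (16 electrodes/well) were exposed from plating day 0 through DIV12, with compound renewed at DIV5 and 9. Pairwise spike correlations were averaged per well; trapezoidal AUC across DIV5, 7, 9, 12.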

[4] = IUF_NPC1b_proliferation_BrdU_72hr: Leibniz Research Institute for Environmental Medicine (IUF) 72-hour Neural Progenitor Cell Bromodeoxyuridine (BrdU) Proliferation Assay (NPC1b) (AID 2284207)
Method in brief: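 Human fetal cortex-derived (GW 16-19) neural progenitor spheres, 0.25-0.35 mm, one per well in EGF/FGF proliferation medium, exposed to compound for 72 h at 37C, pH 7.2-7.6. BrdU incorporation over the final 16 h read by luminescence ELISA, relative to DMSO.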

[5] = IUF_NPC1a_proliferation_area_72hr: Leibniz Research Institute for Environmental Medicine (IUF) 72-hour Neural Progenitor Cell Proliferation Area Assay (NPC1a) (AID 2284208)
Method in brief: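 Proliferation read as increase in sphere area by phase-contrast imaging over 72 h continuous compound exposure (no renewal) of hNPC spheres grown with EGF/FGF at 37C, 5% CO2. Growth-factor withdrawal served as positive control; DMSO as baseline.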

[6] = IUF_NPC1_viability_72hr: Viability Assessment at 72 hours in the Leibniz Research Institute for Environmental Medicine (IUF) Neural Progenitor Cell Proliferation Assay (NPC1) (AID 2284209)
Method in brief: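 Alamar blue fluorescence (RFU) after 72 h exposure, normalized to DMSO baseline. hNPC spheres from GW 16-19 fetal cortex, single sphere per well in growth-factor medium; no compound renewal.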

[7] = UKN2_HCS_IMR90_neural_migration: University of Konstanz (UKN) Leist Lab Neural Crest Cell Migration Assay in human induced IMR90 Pluripotent Stem Cells (UKN2) (AID 2284204); conditions: actives raise or lower the signal
Method in brief: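 High-content imaging of calcein-AM and Hoechst stained cells quantifies migration into a stopper-defined gap after 24 h compound exposure. Neural crest cells from IMR90 iPSC migrated 24 h in EGF/FGF N2-S medium before dosing; DMSO baseline.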

[8] = CCTE_Mundy_HCI_Cortical_Synap_Neur_Matur_NeuriteSpotCountPerNeuriteLength: CCTE's Synaptogenesis and Neurite Maturation Assay in rat cortical cells for Neurite Spot Count per Neurite Length, Mundy Lab (AID 2284210)
Method in brief: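 Synaptophysin spots per unit neurite length, measured by automated imaging of MAP2/synaptophysin/Hoechst-stained neurons. Cultures from rat cortex received chemical at DIV 7 with media change through DIV 12; glial growth arrested by AraC at DIV 5; DMSO baseline.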

[9] = CCTE_Mundy_HCI_Cortical_Synap_Neur_Matur_BPCount: CCTE's Synaptogenesis and Neurite Maturation Assay in rat cortical cells for Branch Point Count, Mundy Lab (AID 2284211)
Method in brief: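 In this multiplexed morphology assay, cortical cells from rat receive chemicals at DIV 7 and are fixed at DIV 12, then immunostained and imaged; branch points are counted, with DMSO as baseline.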

[10] = CCTE_Mundy_HCI_Cortical_NOG_NeuriteCount: CCTE's Neurite Outgrowth Assay in rat cortical cells for Neurite Count, Mundy Lab (AID 2284212);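 further: cells fixed about two days after chemical exposure began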
Method in brief: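 Rat cortical primary cells; compound added 2 h post-plating, 1/10 dilution of working solution. Anti-betaIII-tubulin/AF488 ICC; ArrayScan neurite count vs DMSO.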

[11] = CCTE_Mundy_HCI_Cortical_NOG_NeuriteLength: CCTE's Neurite Outgrowth Assay in rat cortical cells for Neurite Length, Mundy Lab (AID 2284213);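 on AC50: neurites imaged about 48 to 50 h after chemical exposure began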
Method in brief: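 First, rat primary cortical cells were plated and, 2 h later, given test chemical as a 1/10 dilution. Finally, βIII-tubulin immunostaining enabled automated imaging of neurite length.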

[12] = CCTE_Mundy_HCI_Cortical_Synap_Neur_Matur_NeuriteLength: CCTE's Synaptogenesis and Neurite Maturation Assay in rat cortical cells for Neurite Length, Mundy Lab (AID 2284214)
Method in brief: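 Read-out: high-content imaging of MAP2-labelled neurites, with synaptophysin and Hoechst co-stain, in rat cortical cultures fixed at DIV 12. Activity fitted in positive direction relative to DMSO baseline.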

[13] = CCTE_Mundy_HCI_Cortical_Synap_Neur_Matur_NeuriteSpotCountPerNeuron: CCTE's Synaptogenesis and Neurite Maturation Assay in rat cortical cells for Neurite Spot Count per Neuron Count, Mundy Lab (AID 2284215)
Method in brief: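 High-content imaging counts synaptophysin puncta along MAP2-labelled neurites per neuron after chemical exposure of rat cortical cells from DIV 7 to termination at DIV 12 (AraC added DIV 5). Loss of signal relative to DMSO.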

[14] = CCTE_Mundy_HCI_Cortical_Synap_Neur_Matur_SynapseCount: CCTE's Synaptogenesis and Neurite Maturation Assay in rat cortical cells for Synapse Count, Mundy Lab (AID 2284218)
Method in brief: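 Read-out: synapse number per neuron, automated high-content imaging of fixed cells immunostained for MAP2 and synaptophysin plus Hoechst nuclei. Rat primary cortical cultures, AraC at DIV 5, chemical dosing DIV 7–12. Positive-direction fit relative to DMSO.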

[15] = CCTE_Mundy_HCI_Cortical_Synap_Neur_Matur_NeuriteCount: CCTE's Synaptogenesis and Neurite Maturation Assay in rat cortical cells for Neurite Count, Mundy Lab (AID 2284222)
Method in brief: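 Rat cortical neurons, 96-well; AraC DIV 5; chemical + media change DIV 7; end DIV 12. Fix PFA/Hoechst, anti-MAP2 + anti-synaptophysin IF. HCI neurite count vs DMSO baseline.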

[16] = CCTE_Mundy_HCI_Cortical_Synap_Neur_Matur_CellBodySpotCount: CCTE's Synaptogenesis and Neurite Maturation Assay in rat cortical cells for Cell Body Spot Count, Mundy Lab (AID 2284223)
Method in brief: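 High-content imaging counts synaptophysin puncta on neuronal cell bodies per neuron after MAP2/synaptophysin immunostaining. Rat primary cortical cells, glia arrested with AraC at DIV 5, were exposed DIV 7–12; signal decrease measured against DMSO.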

[17] = CCTE_Mundy_HCI_hN2_NOG_NeuriteCount: CCTE's Neurite Outgrowth Assay in human hN2 cells for Neurite Count, Mundy Lab (AID 2284219; active means hit-call score of the fitted dose curve at least 0.9, where 1 is the maximum)
Method in brief: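 In this morphology assay, hNP1-derived neurons received test chemical 2 h post-plating and were fixed two days later in warm paraformaldehyde/sucrose containing Hoechst 33342. Neurites, labelled by rabbit anti-βIII-tubulin (1:800) and Alexa Fluor-488 (1:500), were counted automatically.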

[18] = CCTE_Mundy_HCI_hN2_NOG_NeuriteLength: CCTE's Neurite Outgrowth Assay in human hN2 cells for Neurite Length, Mundy Lab (AID 2284220; active means hit-call score of the fitted dose curve at least 0.9, where 1 is the maximum)
Method in brief: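 Plate hNP1-derived neurons, then add chemical 2 h later as a 1/10 dilution. Stain with anti-βIII-tubulin then Alexa Fluor-488 secondary, and image automatically to measure neurite length.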

[19] = CCTE_Mundy_HCI_hN2_NOG_NeuronCount: CCTE's Neurite Outgrowth Assay in human hN2 cells for Neuron Count, Mundy Lab (AID 2284221; active means hit-call score of the fitted dose curve at least 0.9, where 1 is the maximum)
Method in brief: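 Read-out is the number of betaIII-tubulin-positive neurons imaged by automated high-content analysis, with DMSO as negative control.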

Measured: AC50

CCCCCCCCn1sccc1=O
inactive: [1]

O=P(OCCCl)(OCCCl)OCCCl
inactive: [2] | [3] | [4] | [5] | [6] | [1]

CNC(=O)Oc1cccc2c1OC(C)(C)C2
not listed: [1] | [17] | [18] | [19]
inactive: all other assays above

COP(=S)(OC)SCN1C(=O)c2ccccc2C1=O
active: [2] 22.7 µM | [3] 19 µM | [4] 0.499 µM | [17] 33.5 µM | [18] 31.1 µM | [19] 23.1 µM
inactive: [2] | [3] | [7] | [5] | [6] | [8] | [9] | [10] | [11] | [12] | [13] | [14] | [15] | [16]

Clc1ccc(C(c2ccc(Cl)cc2)C(Cl)Cl)cc1
active: [2] 2.01 µM | [3] 3.89 µM

C1=Cc2cccc3cccc1c23
active: [1] 50 µM
inactive: [2] | [3]

CCNS(=O)(=O)C(F)(F)C(F)(F)C(F)(F)C(F)(F)C(F)(F)C(F)(F)C(F)(F)C(F)(F)F
active: [2] 2.98 µM and 2.72 µM | [3] 2.98 µM and 4.98 µM

CCCCOC(=O)c1ccccc1C(=O)OCc1ccccc1
active: [4] 82 µM | [9] 10 µM
not listed: [1] | [17] | [18] | [19]
inactive: all other assays above

ClC1=C(Cl)C2(Cl)C3C(Cl)C=CC3C1(Cl)C2(Cl)Cl (centres undefined)
inactive: [8] | [1]
active: [2] 1.52 µM | [3] 1.97 µM | [9] 13.3 µM | [10] 17.6 µM | [11] 22.5 µM | [12] 13.4 µM | [13] 10.5 µM | [14] 10.6 µM | [17] 5 µM | [18] 4.18 µM | [19] 2.86 µM | [15] 14.9 µM | [16] 12.4 µM

Nc1cc(Cl)cc(C(=O)O)c1Cl
not listed: [1] | [4] | [5] | [6] | [7]
inactive: all other assays above

CC(C)(C)C(O)(CCc1ccc(Cl)cc1)Cn1cncn1 (centres undefined)
active: [2] 2.24 µM | [3] 15 µM | [6] 0.439 µM | [9] 11.2 µM | [12] 10.2 µM
not listed: [7] | [17] | [19]
inactive: all other assays above
